PAFAH2 inh: inhibitors of human PAFAH2; Q99487; recombinant PAFAH2, FP-rhodamine activity probe, fluorescence polarization; inhibition, % at 3.39 µM; actives 0.99% (n = 340,000); AID 492956;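 active = inhibition above the mean over all tested compounds plus 3 SD, cut at about 30% in these data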;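 note: inhibitors block probe labeling of enzyme so polarization drops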
M18AAP inhibitor: blocks P. falciparum M18 aspartyl aminopeptidase | recombinant PfM18AAP, H-Glu-NHMec fluorogenic cleavage | inhibition, % at 7.35 µM | actives 1.2% (n = 290,000);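 active = inhibition above the campaign mean inhibition over all tested compounds plus 3 SD, cut at about 28% in these data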
PAFAH1B3 inh: inhibitors of human PAFAH1B3; recombinant PAFAH1B3, FP-rhodamine probe, fluorescence polarization; inhibition, % at 3.39 µM; actives 0.28% (n = 340,000);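 active = inhibition above the screen-wide average of all tested compounds plus 3 SD, cut at about 25% in these data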
pPAFAH FP inh: pPAFAH (human) enzyme inhibition; Q13093; recombinant pPAFAH, FP-rhodamine probe fluorescence polarization; inhibition, % at 3.39 µM; actives 1.5% (n = 330,000);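 active = inhibition above the mean inhibition across the screen plus 3 SD, cut at about 25% in these data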;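 note: inhibitors block binding of the rhodamine activity-based probe so polarization drops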
DSG3 Ab inh: inhibitors of pemphigus antibody binding to human desmoglein-3; DSG3-coupled beads, scFv-anti-DSG3-GFP binding, flow cytometry; hits give low values; binding (percent of control), % at 10 µM; actives 0.48% (n = 310,000);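 active = binding more than 3 SD below its plate's average and above zero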;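 note: hits lower antibody fragment binding to DSG3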
PAFAH1B2 inh: PAFAH1B2 (human) inhibition | P68402 | recombinant PAFAH1B2, FP-rhodamine activity probe, fluorescence polarization | inhibition, % at 3.39 µM | actives 1.2% (n = 340,000) | AID 492953;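 active = inhibition above the mean of all tested compounds plus 3 SD, cut at about 24% in these data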
Target sequence (P68402 whole entry, looked up): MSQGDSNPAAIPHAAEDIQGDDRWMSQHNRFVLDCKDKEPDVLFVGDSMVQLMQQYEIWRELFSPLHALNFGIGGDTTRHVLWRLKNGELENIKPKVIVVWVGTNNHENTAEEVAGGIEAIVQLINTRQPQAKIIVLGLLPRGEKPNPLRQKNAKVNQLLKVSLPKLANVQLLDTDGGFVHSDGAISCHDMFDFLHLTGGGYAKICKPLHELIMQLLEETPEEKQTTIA
A number is an active result; . = inactive; ? = inconclusive; / = no result shown. Sampled rows, rich in hits. Any-hit rate of the full collection: about 3.8%.

SMILES	PAFAH2 inh	M18AAP inhibitor	PAFAH1B3 inh	pPAFAH FP inh	DSG3 Ab inh	PAFAH1B2 inh
CCCOc1cccc(C(=O)Nc2ccc(Br)cc2F)c1	.	.	.	.	62	.
COc1ccccc1-c1ccc(/C=C2\C=CC(=O)O2)o1	/	.	/	26	.	/
O=S(=O)(Nc1cccc(Cl)c1)c1ccc2oc(=S)[nH]c2c1	.	.	.	32	.	.
COc1ccccc1OCC(=O)NCC1CCCN(C(=O)c2cccc(C)c2)C1 (stereo unspecified)	/	/	/	/	.	/
O=C(OCCCN1CCOCC1)c1ccc(O)c(O)c1	.	44	.	.	.	.
Cc1ccc(CS(=O)(=O)Cc2ccc(C(=O)NCCCN3CC(C)CC(C)C3)o2)cc1 (stereo unspecified)	.	.	.	31	.	.
Cc1ccc(-c2nc(Nc3ccccc3)n[nH]2)cc1	.	.	.	.	37	.
C/C(=N\Nc1ccc(S(N)(=O)=O)cc1[N+](=O)[O-])c1ccccc1O	.	.	.	.	72	.
CC(=O)Nc1ccc(NS(=O)(=O)c2cc(-c3cnc(C4CC4)o3)ccc2C)cc1	.	.	.	.	.	.
COC(=O)c1c(NC(=O)C2CC=CCC2C(=O)O)sc2c1CCCCC2 (stereo unspecified)	.	29	.	.	.	.
CCOc1ccc(Br)cc1S(=O)(=O)NC(=O)c1ccccc1	.	.	.	.	.	.
O=C(Nc1nc(-c2cccnc2)cs1)c1ccc([N+](=O)[O-])cc1	.	.	.	.	29.3	.
Nc1ccc(C(=O)N/N=C/c2ccc(N3CCOCC3)s2)cc1	.	/	.	.	.	.
O=C(NCC1COCCO1)c1cc(COc2c(F)cccc2F)on1 (stereo unspecified)	.	.	.	25	/	.
COc1ccccc1CNS(=O)(=O)c1cc(-c2cc(C)no2)ccc1C(C)C	.	.	.	.	/	.
Oc1cccc(C(=S)N2CCC(Cc3ccccc3)CC2)c1	.	.	.	.	.	.
O=C1NC(c2cccs2)C(C(=O)c2ccccc2)C(O)(C(F)(F)F)N1 (stereo unspecified)	.	.	.	.	.	32
COc1ccc([N+](=O)[O-])cc1NC(=O)CSc1ccc2ccccc2c1	.	.	.	.	.	.
CC(=O)NC(=S)NNC(=O)COc1ccc(Br)cc1	.	.	.	/	.	.
NC(=O)C1CCN(C2=C(Cl)C(=O)c3ccccc3C2=O)CC1	47	.	43	.	/	35
O=C(CC(=O)Nc1ccc(Br)cc1)Nc1ccc(Br)cc1	.	.	.	.	?	.
Cc1cccc(-c2ncc(CN3CCN(CCC(C)C)C(CCO)C3)cn2)c1 (stereo unspecified)	.	.	.	.	.	.
COc1ccc(S(=O)(=O)N2CCOCC2)cc1NC(=O)CCCSc1ccccc1	/	/	/	/	.	/
O=C(c1ccccc1)C(Sc1ncn[nH]1)c1ccccc1 (stereo unspecified)	.	.	.	.	.	.
CC(O)[C@H]1CNC(=O)C(=O)N1CC(C)(C)C (stereo partly specified)	.	/	.	.	.	.
SMILES	PAFAH2 inh	M18AAP inhibitor	PAFAH1B3 inh	pPAFAH FP inh	DSG3 Ab inh	PAFAH1B2 inh
COc1cccc(C2c3[nH]c4ccccc4c3C[C@H]3C(=O)N(c4ccccc4C(=O)NCCCN4CCOCC4)C(=O)N23)c1 (stereo partly specified)	.	.	.	.	.	.
COc1ccc(OC/C(O)=C(\C#N)c2nc3ccccc3[nH]2)cc1	.	.	.	.	16	.
CCOC(=O)CN1N=C(c2ccc(Cl)cc2)CCC1=O	.	.	.	.	66	.
CCC(C)c1ccc(OCCn2cc(/C=N/NC(=O)CSc3nnc(C)s3)c3ccccc32)cc1 (stereo unspecified)	.	.	.	26	/	.
O=C(O)CNC(=O)C12CC3CC(CC(Cl)(C3)C1)C2	.	.	.	.	.	33
COc1ccc(N(C(=O)c2ccco2)C(C(=O)NC2CCCC2)c2ccccc2)cc1 (stereo unspecified)	.	.	.	34	.	.
Cn1c(=O)n(C)c2cc(NS(=O)(=O)c3cccs3)ccc21	.	.	.	.	.	.
CCCCN(CC)C(=O)Cc1c(C(=O)O)[nH]c2ccc(Cl)cc12	.	.	.	.	.	50
O=C(Cc1cccc(NC(=O)C2CCCN(C(=O)CCc3ccccc3)C2)c1)Nc1cccc(C(=O)N2CCCCC2)c1 (stereo unspecified)	.	/	.	/	.	.
COCCN1C2=C(C(=O)CC(C)(C)C2)C(c2ccc(O)c(OC)c2)C2=C1CC(C)(C)CC2=O	.	.	.	.	.	.
